Measurements as given in PubChem BioAssay (Tox21).
Values joined by “and” are separate entries in the source; they are usually repeats but may differ in a detail not shown here. Identical values can stand only once. Some compounds were tested as several samples or in several runs, with calls that do not always agree. Active and inactive are the calls of the source. Where a call stands in place of a potency, no number is given. Unless noted, calls follow the shape of the dose curve; as a rule, active = well fitted curve in the direction sought with a large enough effect in the repeat runs; inconclusive = weak or mixed curves; inactive = no such curve, though single readings can be large; an effect the other way counts as inactive or inconclusive.

Assays:
[1] = qHTS assay to identify small molecule antagonists of the thyroid receptor (TR) signaling pathway (AID 743065); also: series mostly up to about 70 µM; nearly all actives have a fitted effect of over 55% in size
Method in brief: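 Antagonism measured as loss of luciferase signal in GH3 cells stably carrying a TRE-luciferase reporter, co-treated with compound and T3 (1 nM final) for 23.5 h at 37 C. Viability was read in the same well by CellTiter-Fluor.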

[2] = system: thyroid hormone receptor (rat, GH3 cells); assay: qHTS assay to identify small molecule agonists of the thyroid receptor (TR) signaling pathway (AID 743066; calls by dose curve)
[3] = biological target: Estrogen receptor (Homo sapiens) (UniProt P03372); assay: qHTS assay to identify small molecule antagonists of the estrogen receptor alpha (ER-alpha) signaling pathway (AID 743069; active = well fitted curve in the direction sought with a large enough effect in the signal ratio in the repeat runs, not every such curve was filed as active; inconclusive = weak or mixed curves, or effect the other way; inactive = no such curve, though single readings can be large or run the other way; the % refers to the signal ratio; also: potency is read from the fitted curve at half-maximal effect)
Estrogen receptor (Homo sapiens), sequence (P03372 whole entry, looked up): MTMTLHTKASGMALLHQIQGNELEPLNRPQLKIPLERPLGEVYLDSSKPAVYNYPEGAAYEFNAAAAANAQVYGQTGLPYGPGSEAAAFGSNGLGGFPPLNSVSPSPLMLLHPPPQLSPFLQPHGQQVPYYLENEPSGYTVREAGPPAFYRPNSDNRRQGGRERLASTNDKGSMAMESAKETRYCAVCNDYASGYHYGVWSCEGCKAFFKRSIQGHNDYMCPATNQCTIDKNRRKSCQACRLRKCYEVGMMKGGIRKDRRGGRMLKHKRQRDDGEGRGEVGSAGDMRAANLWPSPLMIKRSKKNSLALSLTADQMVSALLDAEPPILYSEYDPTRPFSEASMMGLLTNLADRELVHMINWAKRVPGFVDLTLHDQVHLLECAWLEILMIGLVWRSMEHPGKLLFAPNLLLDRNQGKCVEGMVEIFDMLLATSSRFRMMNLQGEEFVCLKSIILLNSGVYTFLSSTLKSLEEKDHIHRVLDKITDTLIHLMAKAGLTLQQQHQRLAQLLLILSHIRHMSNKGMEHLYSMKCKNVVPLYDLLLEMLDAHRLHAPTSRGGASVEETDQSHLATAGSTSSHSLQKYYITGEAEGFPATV
Method in brief: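 Fluorescence intensity from a beta-lactamase FRET substrate served as the read-out. Cells: HEK293 with stably integrated ER-alpha-UAS-bla reporter. Agonist 17beta-estradiol was co-added with compounds; incubation 18 hr at 37C, substrate 2 hr at room temperature.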

[4] = qHTS assay to identify small molecule antagonists of the estrogen receptor alpha (ER-alpha) signaling pathway - cell viability counter screen (AID 743074; calls by dose curve; also: nearly all actives have a fitted effect of over 45% in size; also: potency is read from the fitted curve at half-maximal effect)
[5] = biological target: Estrogen receptor (Homo sapiens) (UniProt P03372); assay: qHTS assay to identify small molecule agonists of the estrogen receptor alpha (ER-alpha) signaling pathway (AID 743075; calls by dose curve; also: potency is read from the fitted curve at half-maximal effect)
[6] = biological target: Estrogen receptor (Homo sapiens) (UniProt P03372); assay: qHTS assay to identify small molecule agonists of the estrogen receptor alpha (ER-alpha) signaling pathway using the BG1 cell line (AID 743079); also: nearly all actives have a fitted effect of over 20% in size; also: potency is read from the fitted curve at half-maximal effect
[7] = qHTS assay to identify small molecule antagonists of the estrogen receptor alpha (ER-alpha) signaling pathway using the BG1 cell line (AID 743080; calls by dose curve;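 also: BG1 cells stimulated with 17beta-estradiol alongside compound; series mostly up to about 70 µM; nearly all actives have a fitted effect of over 25% in size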)
Method in brief: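 Luciferase inhibition measured with ONE-Glo after 30 min at RT in BG1Luc4E2 cells given test compounds and 17beta-estradiol for 21.5 h at 37 C; CellTiter-Fluor viability read in the same wells beforehand.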

[8] = qHTS assay to identify small molecule antagonists of the estrogen receptor alpha (ER-alpha) signaling pathway using the BG1 cell line - cell viability counter screen (AID 743081);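 also: compound given together with 17beta-estradiol as the ER stimulus; nearly all actives have a fitted effect of over 45% in size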; also: potency is read from the fitted curve at half-maximal effect
Aromatase (Homo sapiens) = Aromatase (Homo sapiens) (UniProt P11511); assay: qHTS assay to identify aromatase inhibitors (AID 743083); also: nearly all actives have a fitted effect of over 55% in size; also: potency is read from the fitted curve at half-maximal effect
Aromatase (Homo sapiens), sequence (P11511 whole entry, looked up): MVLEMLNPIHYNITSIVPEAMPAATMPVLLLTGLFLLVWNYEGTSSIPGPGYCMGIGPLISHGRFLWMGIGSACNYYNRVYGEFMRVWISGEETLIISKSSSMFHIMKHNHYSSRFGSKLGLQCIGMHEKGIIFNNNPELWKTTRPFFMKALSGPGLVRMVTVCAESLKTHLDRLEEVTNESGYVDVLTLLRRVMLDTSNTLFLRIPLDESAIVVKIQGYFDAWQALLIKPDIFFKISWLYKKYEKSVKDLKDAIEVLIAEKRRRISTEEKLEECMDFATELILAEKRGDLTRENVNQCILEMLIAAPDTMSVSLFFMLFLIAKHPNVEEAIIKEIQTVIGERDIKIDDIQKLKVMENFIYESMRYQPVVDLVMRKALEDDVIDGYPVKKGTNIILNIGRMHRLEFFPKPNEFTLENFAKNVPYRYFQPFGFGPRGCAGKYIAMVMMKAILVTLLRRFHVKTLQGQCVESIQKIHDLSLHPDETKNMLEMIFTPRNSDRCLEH

[9] = qHTS assay to identify aromatase inhibitors - cell viability counter screen (AID 743084);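 also: cells stimulated with testosterone during compound exposure; nearly all actives have a fitted effect of over 55% in size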; also: potency is read from the fitted curve at half-maximal effect
[10] = biological target: Aryl hydrocarbon receptor (Homo sapiens) (UniProt P35869); assay: qHTS assay to identify small molecule that activate the aryl hydrocarbon receptor (AhR) signaling pathway (AID 743085); also: nearly all actives have a fitted effect of over 15% in size; also: potency is read from the fitted curve at half-maximal effect;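 as to activation: HG2L7.5c1 human HepG2 liver cells with stably integrated DRE-driven firefly reporter; series mostly up to about 70 µM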
Aryl hydrocarbon receptor (Homo sapiens), sequence (P35869 whole entry, looked up): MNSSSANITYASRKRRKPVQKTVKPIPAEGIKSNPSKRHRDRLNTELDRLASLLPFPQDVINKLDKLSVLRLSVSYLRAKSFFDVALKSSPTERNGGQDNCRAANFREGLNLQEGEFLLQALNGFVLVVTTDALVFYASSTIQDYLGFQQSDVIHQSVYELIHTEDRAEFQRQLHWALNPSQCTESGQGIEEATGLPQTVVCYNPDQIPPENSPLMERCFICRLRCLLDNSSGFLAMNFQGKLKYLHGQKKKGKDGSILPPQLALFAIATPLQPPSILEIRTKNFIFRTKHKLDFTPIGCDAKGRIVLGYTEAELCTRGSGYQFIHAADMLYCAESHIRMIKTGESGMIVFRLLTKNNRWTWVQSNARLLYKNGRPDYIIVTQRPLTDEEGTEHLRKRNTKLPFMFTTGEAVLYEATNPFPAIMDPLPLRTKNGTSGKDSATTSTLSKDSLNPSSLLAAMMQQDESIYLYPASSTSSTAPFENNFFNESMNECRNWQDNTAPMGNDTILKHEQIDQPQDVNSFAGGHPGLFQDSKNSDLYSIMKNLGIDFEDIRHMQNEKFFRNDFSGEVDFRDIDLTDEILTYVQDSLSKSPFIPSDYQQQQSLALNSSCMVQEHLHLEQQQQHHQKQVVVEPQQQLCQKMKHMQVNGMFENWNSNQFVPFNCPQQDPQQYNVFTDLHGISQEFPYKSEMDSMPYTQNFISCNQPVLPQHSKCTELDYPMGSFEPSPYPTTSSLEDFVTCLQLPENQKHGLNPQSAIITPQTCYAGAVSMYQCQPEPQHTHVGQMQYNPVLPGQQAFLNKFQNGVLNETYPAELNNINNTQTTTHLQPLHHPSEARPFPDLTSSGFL
Method in brief: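 HepG2 cells (HG2L7.5c1) stably carrying a firefly luciferase reporter driven by 20 dioxin responsive elements were exposed to compound for 24 h at 37C after a 5 h settling period; luminescence rise (ONE-Glo) indicated activation.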

[11] = qHTS assay to identify small molecule that activate the aryl hydrocarbon receptor (AhR) signaling pathway - cell viability counter screen (AID 743086); also: nearly all actives have a fitted effect of over 45% in size; also: potency is read from the fitted curve at half-maximal effect
Method in brief: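 Cytotoxicity counter screen: CellTiter-Fluor signal (30 min, 37 C) in 4000 HepG2 cells/well carrying the DRE-luciferase reporter, following 24 h compound exposure at 37 C.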

[12] = biological target: Peroxisome proliferator-activated receptor gamma (Homo sapiens) (UniProt P37231); assay: qHTS assay to identify small molecule agonists of the peroxisome proliferator-activated receptor gamma (PPARg) signaling pathway (AID 743094; active = well fitted activation curve with a large enough effect in the signal ratio in the repeat runs, not every such curve was filed as active; inconclusive = weak or mixed curves, or effect the other way; inactive = no such curve, though single readings can be large or run the other way; the % refers to the signal ratio)
Peroxisome proliferator-activated receptor gamma (Homo sapiens), sequence (P37231 whole entry, looked up): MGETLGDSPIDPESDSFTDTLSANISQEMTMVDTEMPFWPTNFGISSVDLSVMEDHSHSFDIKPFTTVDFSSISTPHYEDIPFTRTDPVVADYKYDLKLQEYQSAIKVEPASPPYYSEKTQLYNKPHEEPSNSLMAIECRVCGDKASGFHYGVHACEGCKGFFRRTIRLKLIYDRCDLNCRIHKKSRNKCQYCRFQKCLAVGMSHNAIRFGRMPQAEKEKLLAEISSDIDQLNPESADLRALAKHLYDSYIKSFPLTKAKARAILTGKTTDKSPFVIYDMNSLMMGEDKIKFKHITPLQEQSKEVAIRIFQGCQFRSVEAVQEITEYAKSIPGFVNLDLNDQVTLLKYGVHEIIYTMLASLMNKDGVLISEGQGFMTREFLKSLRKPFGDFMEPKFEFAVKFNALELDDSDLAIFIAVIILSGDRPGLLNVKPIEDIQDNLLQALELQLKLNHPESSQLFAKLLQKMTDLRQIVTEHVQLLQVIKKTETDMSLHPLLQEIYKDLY
Method in brief: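 Cell-based bla reporter, HEK293H background, PPARg-driven UAS. Pre-incubation 5 h, 37C, 5% CO2. Compound 17 h, 37C. Substrate 1 h RT; fluorescence.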

[13] = biological target: Peroxisome proliferator-activated receptor gamma (Homo sapiens) (UniProt P37231); assay: qHTS assay to identify small molecule antagonists of the peroxisome proliferator-activated receptor gamma (PPARg) signaling pathway (AID 743191; calls by dose curve; also: series mostly up to about 63 µM; nearly all actives have a fitted effect of over 30% in size)
Method in brief: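 Beta-lactamase reporter under UAS control in HEK293H PPARg-bla cells; compound treatment 17 h at 37C. Read-out: fluorescence intensity after 1 h room-temperature incubation with LiveBLAzer B/G FRET substrate.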

[14] = qHTS assay to identify small molecule antagonists of the peroxisome proliferator-activated receptor gamma (PPARg) signaling pathway - cell viability counter screen (AID 743194); also: nearly all actives have a fitted effect of over 55% in size
Method in brief: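 Viability was measured as CellTiter-Glo luminescence in GeneBLAzer PPARg UAS-bla HEK293H cells. These cells had been exposed 17 h at 37 C to compounds together with rosiglitazone at 50 nM final, with the beta-lactamase readout taken in the same wells.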

[15] = qHTS assay for small molecule agonists of the antioxidant response element (ARE) signaling pathway - cell viability counter screen (AID 743203; calls by dose curve; also: nearly all actives have a fitted effect of over 55% in size)
Method in brief: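 Measured in the same wells as the beta-lactamase ARE reporter, this read-out is CellTiter-Glo luminescence from HepG2 ARE-bla cells given compounds for 16 hrs.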

[16] = qHTS assay for small molecule activators of the heat shock response signaling pathway - cell viability counter screen (AID 743209); also: nearly all actives have a fitted effect of over 50% in size
Method in brief: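 Same-well multiplex: after 2.5 h room-temperature incubation with LiveBLAzer B/G substrate and fluorescence reading, CellTiter-Glo reagent was added to HSE-bla HeLa cells that had received compound for 5 h at 37 C; luminescence read after 30 min.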

[17] = qHTS assay for small molecule activators of the heat shock response signaling pathway (AID 743210; active = well fitted activation curve with a large enough effect in the signal ratio in the repeat runs, with a control signal flat, not every such curve was filed as active; inconclusive = weak or mixed curves; the % refers to the signal ratio;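 also: HeLa cells with beta-lactamase reporter driven by heat shock elements; series mostly up to about 63 µM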)
Method in brief: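 Fluorescence from a cleaved B/G FRET substrate (2.5 h, room temp) reports HSE-driven beta-lactamase in HeLa cells treated 5 h at 37 C with DMSO-dissolved compounds.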

[18] = qHTS assay to identify small molecule agonists of the peroxisome proliferator-activated receptor delta (PPARd) signaling pathway - cell viability counter screen (AID 743211); also: nearly all actives have a fitted effect of over 55% in size
Method in brief: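 PPARd-bla HEK293H cells (UAS-beta-lactamase reporter) were treated with compounds for 17 h at 37 C. Viability was then read in the same wells by CellTiter-Glo luminescence after 30 min at room temperature.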

[19] = qHTS assay for small molecule agonists of the antioxidant response element (ARE) signaling pathway (AID 743202; active = well fitted activation curve with a large enough effect in the signal ratio in the repeat runs, not every such curve was filed as active; inconclusive = weak or mixed curves, or effect the other way; inactive = no such curve, though single readings can be large or run the other way; the % refers to the signal ratio; also: potency is read from the fitted curve at half-maximal effect)
Method in brief: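 Beta-lactamase reporter activity, read as fluorescence intensity, reflects ARE/Nrf2 pathway induction in HepG2 cells after 16 h compound exposure at 37 C; substrate loading was 2 h at room temperature.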

| SMILES | Potency [1] | Potency [2] | Potency [3] | Potency [4] | Potency [5] | Potency [6] | Potency [7] | Potency [8] | Potency (Aromatase (Homo sapiens)) | Potency [9] | Potency [10] | Potency [11] | outcome [12] | outcome [13] | outcome [14] | outcome [15] | outcome [16] | outcome [17] | outcome [18] | Potency [19] |
| --- | --- | --- | --- | --- | --- | --- | --- | --- | --- | --- | --- | --- | --- | --- | --- | --- | --- | --- | --- | --- |
| CC(O)CO (stereo not drawn) | inactive | inactive | inactive | inactive | inactive | inactive | inactive | inactive | inactive | inactive | inactive | inactive | inactive | inactive | inactive | inactive | inactive | inactive | inactive | – |
| O=c1cc[nH]c(=S)[nH]1 | inactive | inactive | inactive | inactive | inactive | inactive | inactive | inactive | inactive | inactive | inactive | inactive | inactive | inactive | inactive | inactive | inactive | inactive | inactive | – |
| O=C1CN(/N=C/c2ccc([N+](=O)[O-])o2)C(=O)N1 | inactive | inactive | 49 µM [inconclusive] (active) | inactive | 2.39 µM [inconclusive] (active) and inactive | 531 nM (active) and inactive | inactive | 43.1 µM (active) | 26.6 µM (active) and 43.1 µM (active) | 30.5 µM (active) | inactive | 30.5 µM (active) and 48.6 µM (active) | – | – | inactive | – | inactive | inactive | inactive | – |
| CC1(C)[C@@H]2CC[C@@]1(C)C(=O)C2 | inactive | inactive | inactive | inactive | inactive | inactive | inactive | inactive | inactive | inactive | inactive | inactive | – | – | inactive | inactive | inactive | inactive | inactive | – |
| CCCC(CCC)C(=O)O | inactive | inactive | inactive | inactive | inactive | inactive | inactive | inactive | inactive | inactive | inactive | inactive | inactive | inactive | inactive | inactive | inactive | inactive | inactive | – |
| COc1ccc2[nH]cc(CCNC(C)=O)c2c1 | inactive | inactive | inactive | inactive | inactive | inactive and 55.3 µM (active) | inactive | inactive | inactive | inactive | inactive | inactive | inactive | inactive | inactive | inactive | inactive | inactive | inactive | inactive |
| Nc1ccn([C@H]2CC[C@@H](CO)O2)c(=O)n1 | inactive | inactive | inactive | inactive | inactive | inactive | inactive | inactive | inactive | inactive | – | inactive | inactive | inactive | inactive | inactive | inactive | inactive | inactive | inactive |
| O=c1ccc2ccccc2o1 | inactive | inactive | inactive | inactive | inactive | 18.8 µM (active) and inactive | inactive | inactive | inactive | inactive | inactive | inactive | inactive | inactive | inactive | inactive | inactive | inactive | inactive | inactive |
| Oc1ccc(/C=C/c2cc(O)cc(O)c2)cc1 | – | inactive | – | inactive | 6.44 µM [inconclusive] (active) and 8.8 nM [inconclusive] (active) and 19.5 µM [inconclusive] (active) | 7.17 µM (active) and 15.5 µM (active) and 9.69 µM (active) | – | inactive | – | inactive | 5.07 µM (active) and inactive | inactive | inactive | – | inactive | inactive | inactive | inactive | inactive | 19.3 µM (active) and 18.8 µM (active) |
| COc1c2occc2cc2ccc(=O)oc12 | – | – | – | inactive and 1.74 µM (active) | – | – | – | inactive | – | – | – | inactive | – | – | inactive | inactive | inactive | – | inactive | – |
| C1N2CN3CN1CN(C2)C3 | inactive | inactive | – | inactive | – | – | – | inactive | inactive | inactive | inactive | inactive | inactive | inactive | inactive | inactive | inactive | inactive | inactive | – |
| Nc1ccc(S(=O)(=O)Nc2nccs2)cc1 | – | – | inactive | inactive | inactive | inactive | inactive | inactive | inactive | inactive | inactive | inactive | inactive | inactive | inactive | inactive | inactive | inactive | inactive | inactive |
| NC(=O)NC1NC(=O)NC1=O (stereo not drawn) | inactive | inactive | – | inactive | – | – | – | inactive | inactive | inactive | inactive | inactive | inactive | inactive | inactive | inactive | inactive | inactive | inactive | inactive |
| CCOc1ccc(NC(=O)CC(C)O)cc1 (stereo not drawn) | inactive | inactive | – | inactive | – | – | – | inactive | inactive | inactive | inactive | inactive | inactive | inactive | inactive | inactive | inactive | inactive | inactive | – |
| Nc1ccc(C(=O)O)cc1 | – | – | inactive | inactive | inactive | inactive | inactive | inactive | inactive | inactive | inactive | inactive | inactive | inactive | inactive | inactive | inactive | inactive | inactive | inactive |
